This is a sample that favours compounds with a hit; in the whole collection about 2.3% have one here.
PTHR1 agonist – PTHR1 (human) receptor agonism; Q03431; HEK293 GP2 PTHR1 cells, GloSensor cAMP luminescence, 1 h; Potency, µM (doses to about 115 µM), for the others: top-dose activation, usual class: activators; actives 0.075% (n = 410,000); also: nearly all actives have a fitted effect of over 55% in size
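HEK-293-derived GP2 cells expressing PTHR1 and a GloSensor cAMP reporter, 3,000/well, plated overnight, given luciferin plus IBMX (each 0.5 mM as added) for 1 h at 37 °C, then compound for 1 h at 37 °C. Luminescence was read after 15 min at room temperature.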
GLP1R ag – activates the human GLP-1 receptor; actives 0.007% (n = 380,000); Potency, µM (series often up to 45.6 µM), for inactives: at the top dose activation, usual class: activators; AID 624172; HEK293 GLP-1R CRE-luciferase, luminescence, 4-6 h; cells express a hypersensitive GLP-1R form; P43220; also: % of control where 0% means no effect
Target sequence (P43220 whole entry, looked up): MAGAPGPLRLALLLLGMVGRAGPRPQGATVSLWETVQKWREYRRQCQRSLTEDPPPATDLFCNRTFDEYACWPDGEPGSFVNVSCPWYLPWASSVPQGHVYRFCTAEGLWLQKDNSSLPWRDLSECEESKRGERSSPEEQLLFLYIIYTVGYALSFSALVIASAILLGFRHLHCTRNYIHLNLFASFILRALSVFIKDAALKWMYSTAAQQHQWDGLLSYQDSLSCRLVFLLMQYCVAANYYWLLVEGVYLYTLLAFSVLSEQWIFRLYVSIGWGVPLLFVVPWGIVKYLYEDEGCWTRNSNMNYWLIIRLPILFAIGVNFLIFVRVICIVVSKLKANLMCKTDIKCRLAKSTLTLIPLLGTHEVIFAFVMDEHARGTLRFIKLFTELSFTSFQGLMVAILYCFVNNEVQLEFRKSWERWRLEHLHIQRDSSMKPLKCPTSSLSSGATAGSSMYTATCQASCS
GLP1R inv ag – GLP-1 receptor (human) inverse agonism. HEK293 GLP-1R CRE-luciferase, luminescence, 24 h; GLP-1R form is constitutively active. Potency, µM (doses to about 38.3 µM), for the others: at the highest dose activity change, negative = inhibition, hits mostly inhibitors. actives 1.6% (n = 410,000). AID 624417; also: % is scaled to controls: 0 for no effect and ±100 for the full control effect; nearly all actives have a fitted effect of over 55% in size
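Using stably transfected HEK293 (constitutively active GLP-1R, cAMP-luciferase reporter), compounds were incubated 24 hr and luciferase measured by luminescence.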
GLS inh – blocks human kidney-isoform glutaminase activity; O94925; AID 624170; GLS enzymatic activity, qHTS titration; actives 0.21% (n = 410,000); Potency, µM (doses to about 45.5 µM), for the others: top-dose activity change, negative = inhibition, most hits filed as inhibitors; also: % is scaled to controls: 0 for no effect and ±100 for the full control effect
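hKGA in 45 mM KH2PO4 pH 8.2, 0.02% Tween-20 with pin-transferred compounds; 1 mM L-glutamine (stock) plus glutamate oxidase/HRP/Amplex Red coupling added. Fluorescence read initially and after 30 min at RT.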
GRP78 ERSR act – inducers of ER stress response in human glioma cells. actives 0.02% (n = 420,000). Potency, µM, for inactives: at the top dose activation, most hits filed as activators. U87-MG GRP78 promoter luciferase reporter, 16 h; also: series mostly up to about 76 µM; % of control where 0% means no effect; nearly all actives have a fitted effect of over 35% in size
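Stably transfected U87-MG glioma cells carrying a GRP78-based luciferase sensor; 16 h compound incubation. Luminescence end-point read 10 min after Bright-Glo addition at room temperature.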
12-LOX inh – blocks human arachidonate 12S-lipoxygenase. Potency, µM (doses to about 108 µM), inactives show top-dose activity change, negative = inhibition, most hits filed as inhibitors. purified 12hLO, xylenol orange hydroperoxide absorbance. P18054. actives 1.1% (n = 580,000). AID 1671190; also: % is scaled to controls: 0 for no effect and ±100 for the full control effect
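Purified human 12hLO at 150 nM in 25 mM Hepes, 0.01% Triton X-100, pH 7.0, preincubated 15 min at room temperature with compound. Reaction started with 40 uM arachidonic acid, 30 min at room temperature. Hydroperoxide measured by Fe-xylenol orange, 573/405 nm absorbance ratio.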
An asterisk follows results filed as active; ! = a repeat was not active; [ ] = remark or other dose. Calls follow the shape of the dose curve; as a rule, active = well fitted curve in the direction sought with a large enough effect; inconclusive = small, poorly fitted or top-dose-only effect, or another doubt; inactive = no such curve, though single readings can be large; an effect the other way counts as inactive or inconclusive. Potency is read from the fitted curve at half-maximal effect.

`O=C(CN(C(=O)c1ccc(Cl)cc1)C1CCCCC1)Nc1ccc(Cl)c([N+](=O)[O-])c1` gave PTHR1 agonist inactive, GLP1R ag 0%, GLP1R inv ag inconclusive, GLS inh 0%, GRP78 ERSR act -4% and 12-LOX inh -19%.
For CN(CC1CC1)C1CCOc2ccccc21 (stereo unspecified) the results were 12-LOX inh 19%[176 µM].
For O=C(NNc1cccc(Cl)n1)c1c(Cl)cccc1Cl the results were PTHR1 agonist 2%, GLP1R ag -1%, GLP1R inv ag 0%, GRP78 ERSR act 0% and 12-LOX inh -15%.
Cc1c(C(=O)OC(C)C)sc(NC(=O)C2c3ccccc3Oc3ccccc32)c1C(=O)OC(C)C was read as PTHR1 agonist inactive, GLP1R inv ag 8.9µM*, GLS inh -7%, GRP78 ERSR act -2% and 12-LOX inh -20%.
CC[C@H]1OC(=O)[C@H](C)[C@@H](O[C@H]2C[C@@](C)(OC)[C@@H](O)[C@H](C)O2)[C@H](C)[C@@H](O[C@@H]2O[C@H](C)C[C@H](N(C)C)[C@@H]2O)[C@](C)(OC)C[C@@H](C)C(=O)[C@H](C)[C@@H](O)[C@]1(C)O was read as 12-LOX inh -9%[57.4 µM].
Screening O=C1C=C(c2ccccc2)C(O)(c2ccccc2)C1 (stereo unspecified) returned PTHR1 agonist -13%[57.5 µM], GLP1R ag 4%, GLP1R inv ag -10%, GLS inh -1%, GRP78 ERSR act -3% and 12-LOX inh 12%.
`O=C(Nc1ccc2c(c1)OCO2)c1ccccc1SCC(=O)N1CCCC1` gave PTHR1 agonist inactive, GLP1R ag 2%, GLP1R inv ag 7%, GLS inh 13%, GRP78 ERSR act -3% and 12-LOX inh inconclusive.
O=C(COC(=O)CCNS(=O)(=O)c1ccc(F)c(Cl)c1)Nc1c(Cl)cccc1Cl was read as 12-LOX inh 0%.
Screening COCCOCCCNC(=O)c1ccc2nc(C)c(C)nc2c1 returned 12-LOX inh -1%.
`Cn1c(NCCO)nc2c1c(=O)n(Cc1ccccc1Cl)c(=O)n2C` gave PTHR1 agonist inactive, GLP1R inv ag 6%, GLS inh 5µM*, GRP78 ERSR act -1% and 12-LOX inh 15%.
`CN1CCCC(CN2c3ccccc3Sc3ccccc32)C1` (stereo unspecified) gave PTHR1 agonist -11%, GLP1R ag 7%, GLP1R inv ag 10µM*, GLS inh 20%, GRP78 ERSR act -3% and 12-LOX inh inconclusive.
`CCOc1ccc(CC2S/C(=N/N=C/c3ccco3)NC2=O)cc1` (stereo unspecified) gave PTHR1 agonist -5%, GLP1R ag -1%, GLP1R inv ag -12%, GLS inh 0%, GRP78 ERSR act 3% and 12-LOX inh 2%.
For O=c1[nH]c(CSc2nc3ccccc3o2)nc2cc(Cl)ccc12 the results were 12-LOX inh 8.9µM*.
`CCc1nc(N2CCN(C(=S)NCCCOC)CC2)c2c3c(sc2n1)CCCC3` gave PTHR1 agonist -89%, GLP1R ag -1%, GLP1R inv ag 11µM*, GLS inh -2%, GRP78 ERSR act -5% and 12-LOX inh 0%.
O=C(NCC(=O)N1CCCC1)C(=O)Nc1ccc2cc[nH]c2c1 was read as 12-LOX inh 1%.
Cc1cccc(Nc2nnc(SCC(=O)c3ccc(O)cc3O)s2)c1 was read as PTHR1 agonist -51%, GLP1R ag 5%, GLP1R inv ag inconclusive, GLS inh -4%, GRP78 ERSR act 5% and 12-LOX inh inconclusive.
CCC1(N2CCN(S(=O)(=O)c3ccc4c(c3)CCCC4)CC2)CCN(C(=O)NC)C1 (stereo unspecified) was read as 12-LOX inh 32µM*.
COc1ccccc1CNc1oc(-c2ccc(C)cc2)nc1C#N was read as 12-LOX inh -9%.
Screening Cc1cccc(NC(=S)Nc2ccc(Oc3ccccc3)cc2)n1 returned PTHR1 agonist -91%, GLP1R ag 0%, GLP1R inv ag inconclusive, GLS inh -1%, GRP78 ERSR act 2% and 12-LOX inh 10µM*.
For CCCCN1C(=O)c2[nH]nc(-c3ccccc3O)c2C1c1ccc(OCc2ccccc2)cc1 (stereo unspecified) the results were PTHR1 agonist 22µM*, GLP1R inv ag inconclusive, GLS inh 6%, GRP78 ERSR act inconclusive and 12-LOX inh 1%.
For O=C(c1cc(C2CC2)[nH]n1)N1CCc2nn(Cc3ccccc3)c(=O)n2CC1 the results were 12-LOX inh 40%.
`COc1ccc(N2CCN(CC(=O)Nc3ccc(SC(F)F)cc3)CC2)cc1` gave PTHR1 agonist -35%, GLP1R ag -6%, GLP1R inv ag 10µM*, GLS inh 13%, GRP78 ERSR act -3% and 12-LOX inh -12%.
Cc1cccc2nc(-c3cccnc3)c(Nc3ccc(C(C)C)cc3)n12 was read as PTHR1 agonist -42%, GLP1R inv ag 10µM*, GLS inh -8%, GRP78 ERSR act inconclusive and 12-LOX inh -25%.
Screening Nc1nc2ccc(C(=O)Nc3ccccc3)cc2s1 returned PTHR1 agonist 4µM*, GLP1R ag 7%, GLP1R inv ag 2%, GLS inh 2%, GRP78 ERSR act 8% and 12-LOX inh 60%.
For Cc1ccc2nc(-c3ccc(N/C(N)=N/c4nc(C)cc(C)n4)cc3)sc2c1 the results were 12-LOX inh -92%.
`CC(C)C(=O)N1CCC2(CC1)OC(=O)N(Cc1ccccc1)C2(C)c1ccccc1` (stereo unspecified) gave 12-LOX inh -2%[176 µM].
COc1ccc(CCN(C)C(=O)C2CCCN(C3CCN(Cc4ccccc4)CC3)C2)cc1OC (stereo unspecified) was read as PTHR1 agonist inactive, GLP1R ag -8%, GLP1R inv ag -13%, GLS inh 1%, GRP78 ERSR act -3% and 12-LOX inh 0.32µM*!.

Bioassay records as filed in PubChem.
